Results: the supplement of paper PMC10037445
Whole data set: some 2,900 compounds, median “NF-kB SEAP reporter activity, fold change vs agonist alone” near 0.99, cut for the highest 2% near 2.6. The entries come from a sample that favours the highest values as a whole.

Assays:
RAW-Dual [1] = assay: NF-kB SEAP reporter activity, fold change vs agonist alone; higher = enhanced NF-kB activity
Summary of the method: (§1)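 Supernatant from RAW-Dual macrophages was read after 20 hours for IRF by QuantiLuc luminescence and for NF-κB by QuantiBlue absorbance at 620 nm. The cells (50,000 cells/well in DMEM, 384-well plates, 37 °C, 5% CO2) had received 50 nL of library stock by pin tool and, 1 h later, a PRR agonist. Reporter activity is expressed relative to agonist-alone wells as fold change, and wells were flagged cytotoxic if IncuCyte confluency was under 70% of agonist controls in both mask sets.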

RAW-Dual [2] = assay: NF-kB SEAP reporter activity, fold change vs agonist alone; cytotoxicity flag (confluency mask): cytotoxic (confluency <70% of control); higher = enhanced NF-kB activity
Summary of the method: as §1

RAW-Dual [3] = assay: NF-kB SEAP reporter activity, fold change vs agonist alone; cytotoxicity flag (confluency mask): not cytotoxic; higher = enhanced NF-kB activity
Summary of the method: as §1

[4] = library stock concentration (final ~1000-fold dilution): 10 mM, cytotoxicity flag (confluency mask): not cytotoxic, agonist: Imiquimod (TLR7) […]
[5] = library stock concentration (final ~1000-fold dilution): 10 mM, cytotoxicity flag (confluency mask): not cytotoxic, agonist: MPLA (TLR4) […]
[6] = agonist: ODN 1826 (TLR9) 0.5 ug/mL
[7] = agonist: Pam2CSK4 (TLR2/6) 0.1 ug/mL
[8] = agonist: Pam3CSK4 (TLR2/1) 0.1 ug/mL

Cc1c(CN2CCN(C(=O)C(C)O)CC2)sc2c(N3CCOCC3)nc(-c3cnc(N)nc3)nc12 (centres undefined)
NF-kB SEAP reporter activity (RAW-Dual [1]; [4]): 1 | NF-kB SEAP reporter activity (RAW-Dual [1]; [5]): 1.08

COc1ccc(-c2nc(N3CCOCC3)c3sc(CN(C)c4ncc(C(=O)NO)cn4)cc3n2)cn1
NF-kB SEAP reporter activity (RAW-Dual [1]; library stock concentration (final ~1000-fold dilution): 10 mM, cytotoxicity flag (confluency mask): cytotoxic (confluency <70% of control), agonist: Imiquimod (TLR7) […]): 2.88 | NF-kB SEAP reporter activity (RAW-Dual [1]; library stock concentration (final ~1000-fold dilution): 10 mM, cytotoxicity flag (confluency mask): cytotoxic (confluency <70% of control), agonist: MPLA (TLR4) […]): 2.66

COC1(c2sc3c(N4CCOCC4)nc(-c4cnc(N)nc4)nc3c2C)COC1
NF-kB SEAP reporter activity (RAW-Dual [1]; [4]): 0.913 | NF-kB SEAP reporter activity (RAW-Dual [1]; [5]): 1.05

COc1ccc(-c2nc(N3CCOCC3)c3sc(CN(C)c4ncc(C(=O)NO)cn4)cc3n2)cn1 (library stock concentration (final ~1000-fold dilution): 10 mM)
NF-kB SEAP reporter activity (RAW-Dual [2]; agonist: LPS (TLR4) 0.1 ug/mL): 4.34 | NF-kB SEAP reporter activity (RAW-Dual [2]; [6]): 2.1 | NF-kB SEAP reporter activity (RAW-Dual [2]; [7]): 1.3 | NF-kB SEAP reporter activity (RAW-Dual [2]; [8]): 1.6

Cc1c(CN2CCN(C(=O)C(C)O)CC2)sc2c(N3CCOCC3)nc(-c3cnc(N)nc3)nc12 (centres undefined) (library stock concentration (final ~1000-fold dilution): 10 mM)
NF-kB SEAP reporter activity (RAW-Dual [3]; agonist: LPS (TLR4) 0.1 ug/mL): 1.32 | NF-kB SEAP reporter activity (RAW-Dual [3]; [6]): 0.763 | NF-kB SEAP reporter activity (RAW-Dual [3]; [7]): 0.412 | NF-kB SEAP reporter activity (RAW-Dual [3]; [8]): 0.661

CC(C)(CNC(=O)c1cccc(-c2noc(C(F)(F)F)n2)c1)c1coc(-c2ccccc2)n1
NF-kB SEAP reporter activity (RAW-Dual [1]; [4]): 0.959 | NF-kB SEAP reporter activity (RAW-Dual [1]; [5]): 1.09

CC(C)(CNC(=O)c1cccc(-c2noc(C(F)(F)F)n2)c1)c1coc(-c2ccccc2)n1 (library stock concentration (final ~1000-fold dilution): 10 mM)
NF-kB SEAP reporter activity (RAW-Dual [3]; agonist: LPS (TLR4) 0.1 ug/mL): 1.03 | NF-kB SEAP reporter activity (RAW-Dual [3]; [6]): 1.03 | NF-kB SEAP reporter activity (RAW-Dual [3]; [7]): 0.625 | NF-kB SEAP reporter activity (RAW-Dual [3]; [8]): 0.745

Nc1ncn(C2CC(O)C(CO)O2)c(=O)n1 (centres undefined)
NF-kB SEAP reporter activity (RAW-Dual [1]; [4]): 1.58 | NF-kB SEAP reporter activity (RAW-Dual [1]; [5]): 1.38

Nc1ccn(C2OC(CO)C(O)C2O)c(=O)n1 (centres undefined)
NF-kB SEAP reporter activity (RAW-Dual [1]; library stock concentration (final ~1000-fold dilution): 10 mM water, cytotoxicity flag (confluency mask): not cytotoxic, agonist: Imiquimod (TLR7) […]): 1.46 | NF-kB SEAP reporter activity (RAW-Dual [1]; library stock concentration (final ~1000-fold dilution): 10 mM water, cytotoxicity flag (confluency mask): not cytotoxic, agonist: MPLA (TLR4) […]): 1.33

Nc1ccn(C2OC(CO)C(O)C2O)c(=O)n1 (centres undefined) (library stock concentration (final ~1000-fold dilution): 10 mM water)
NF-kB SEAP reporter activity (RAW-Dual [3]; agonist: LPS (TLR4) 0.1 ug/mL): 1.92 | NF-kB SEAP reporter activity (RAW-Dual [3]; [6]): 1.7 | NF-kB SEAP reporter activity (RAW-Dual [3]; [7]): 1.85 | NF-kB SEAP reporter activity (RAW-Dual [3]; [8]): 1.83

Nc1ncn(C2OC(CO)C(O)C2O)c(=O)n1 (centres undefined) (library stock concentration (final ~1000-fold dilution): 10 mM)
NF-kB SEAP reporter activity (RAW-Dual [3]; agonist: LPS (TLR4) 0.1 ug/mL): 1.06 | NF-kB SEAP reporter activity (RAW-Dual [3]; [6]): 1.91 | NF-kB SEAP reporter activity (RAW-Dual [3]; [7]): 0.631 | NF-kB SEAP reporter activity (RAW-Dual [3]; [8]): 0.71

Nc1ncn(C2CC(O)C(CO)O2)c(=O)n1 (centres undefined) (library stock concentration (final ~1000-fold dilution): 10 mM)
NF-kB SEAP reporter activity (RAW-Dual [3]; agonist: LPS (TLR4) 0.1 ug/mL): 1.55 | NF-kB SEAP reporter activity (RAW-Dual [3]; [6]): 1.41 | NF-kB SEAP reporter activity (RAW-Dual [3]; [7]): 1.14 | NF-kB SEAP reporter activity (RAW-Dual [3]; [8]): 1.26

Nc1ncn(C2OC(CO)C(O)C2O)c(=O)n1 (centres undefined)
NF-kB SEAP reporter activity (RAW-Dual [1]; [4]): 2.59 | NF-kB SEAP reporter activity (RAW-Dual [1]; [5]): 2.47

O=C(O)CC(C(=O)O)N1C(=O)/C(=C2/C(=O)Nc3ccc(Br)cc32)SC1=S (centres undefined)
NF-kB SEAP reporter activity (RAW-Dual [1]; [4]): 1.33 | NF-kB SEAP reporter activity (RAW-Dual [1]; [5]): 1.72

O=C(O)CC(C(=O)O)N1C(=O)/C(=C2/C(=O)Nc3ccc(Br)cc32)SC1=S (centres undefined) (library stock concentration (final ~1000-fold dilution): 10 mM)
NF-kB SEAP reporter activity (RAW-Dual [3]; agonist: LPS (TLR4) 0.1 ug/mL): 0.98 | NF-kB SEAP reporter activity (RAW-Dual [3]; [6]): 1.56 | NF-kB SEAP reporter activity (RAW-Dual [3]; [7]): 1.02 | NF-kB SEAP reporter activity (RAW-Dual [3]; [8]): 1.06

COc1ccccc1Oc1c(NS(=O)(=O)c2ccc(C(C)(C)C)cc2)nc(-c2ncccn2)nc1OCCO.O
NF-kB SEAP reporter activity (RAW-Dual [1]; [4]): 1.02 | NF-kB SEAP reporter activity (RAW-Dual [1]; [5]): 1.1

COc1ccccc1Oc1c(NS(=O)(=O)c2ccc(C(C)(C)C)cc2)nc(-c2ncccn2)nc1OCCO.O (library stock concentration (final ~1000-fold dilution): 10 mM)
NF-kB SEAP reporter activity (RAW-Dual [3]; agonist: LPS (TLR4) 0.1 ug/mL): 1.15 | NF-kB SEAP reporter activity (RAW-Dual [3]; [6]): 1.01 | NF-kB SEAP reporter activity (RAW-Dual [3]; [7]): 1.06 | NF-kB SEAP reporter activity (RAW-Dual [3]; [8]): 1.1

CC(C)OC(=O)CCC/C=C\CC1C(O)CC(O)C1CCC(O)CCc1ccccc1 (centres undefined) (library stock concentration (final ~1000-fold dilution): 10 mM)
NF-kB SEAP reporter activity (RAW-Dual [3]; agonist: LPS (TLR4) 0.1 ug/mL): 1.4 | NF-kB SEAP reporter activity (RAW-Dual [3]; [6]): 0.911 | NF-kB SEAP reporter activity (RAW-Dual [3]; [7]): 1.1 | NF-kB SEAP reporter activity (RAW-Dual [3]; [8]): 0.929

CC(C)OC(=O)CCC/C=C\CC1C(O)CC(O)C1CCC(O)CCc1ccccc1 (centres undefined)
NF-kB SEAP reporter activity (RAW-Dual [1]; [5]): 1.43

COc1ccc(C(=C2C(=O)Nc3ccccc32)c2ccc(OC)cc2)cc1
NF-kB SEAP reporter activity (RAW-Dual [1]; [4]): 0.748 | NF-kB SEAP reporter activity (RAW-Dual [1]; [5]): 0.978

Cc1c[nH]c(C=C2C(=O)Nc3ccccc32)c1CCC(=O)O (library stock concentration (final ~1000-fold dilution): 10 mM)
NF-kB SEAP reporter activity (RAW-Dual [3]; agonist: LPS (TLR4) 0.1 ug/mL): 0.665 | NF-kB SEAP reporter activity (RAW-Dual [3]; [6]): 0.926 | NF-kB SEAP reporter activity (RAW-Dual [3]; [7]): 0.983 | NF-kB SEAP reporter activity (RAW-Dual [3]; [8]): 0.647

COc1ccc(C(=C2C(=O)Nc3ccccc32)c2ccc(OC)cc2)cc1 (library stock concentration (final ~1000-fold dilution): 10 mM)
NF-kB SEAP reporter activity (RAW-Dual [3]; agonist: LPS (TLR4) 0.1 ug/mL): 1.04 | NF-kB SEAP reporter activity (RAW-Dual [3]; [6]): 0.585 | NF-kB SEAP reporter activity (RAW-Dual [3]; [7]): 0.692 | NF-kB SEAP reporter activity (RAW-Dual [3]; [8]): 0.323

COc1cc(OC)c(/C=C2/C(=O)Nc3ccccc32)c(OC)c1 (library stock concentration (final ~1000-fold dilution): 10 mM)
NF-kB SEAP reporter activity (RAW-Dual [3]; agonist: LPS (TLR4) 0.1 ug/mL): 3.21 | NF-kB SEAP reporter activity (RAW-Dual [3]; [6]): 2.56 | NF-kB SEAP reporter activity (RAW-Dual [3]; [7]): 1.33 | NF-kB SEAP reporter activity (RAW-Dual [3]; [8]): 1.92

COc1cc(OC)c(/C=C2/C(=O)Nc3ccccc32)c(OC)c1
NF-kB SEAP reporter activity (RAW-Dual [1]; [4]): 1.62 | NF-kB SEAP reporter activity (RAW-Dual [1]; [5]): 1.67

Cc1c[nH]c(C=C2C(=O)Nc3ccccc32)c1CCC(=O)O
NF-kB SEAP reporter activity (RAW-Dual [1]; [4]): 0.662 | NF-kB SEAP reporter activity (RAW-Dual [1]; [5]): 0.848

NC(N)=NCCCC(N)C(=O)NC(CCCN=C(N)N)C(=O)N1CCCC1C(=O)N1CC(O)CC1C(=O)NCC(=O)NC(Cc1cccs1)C(=O)NC(CO)C(=O)N1Cc2ccccc2CC1C(=O)N1C(C(=O)NC(CCCN=C(N)N)C(=O)O)CC2CCCCC21 (centres undefined) (library stock concentration (final ~1000-fold dilution): 2 mM water)
NF-kB SEAP reporter activity (RAW-Dual [3]; agonist: LPS (TLR4) 0.1 ug/mL): 0.985 | NF-kB SEAP reporter activity (RAW-Dual [3]; [6]): 1.06 | NF-kB SEAP reporter activity (RAW-Dual [3]; [7]): 1.1 | NF-kB SEAP reporter activity (RAW-Dual [3]; [8]): 0.962

NC(N)=NCCCC(N)C(=O)NC(CCCN=C(N)N)C(=O)N1CCCC1C(=O)N1CC(O)CC1C(=O)NCC(=O)NC(Cc1cccs1)C(=O)NC(CO)C(=O)N1Cc2ccccc2CC1C(=O)N1C(C(=O)NC(CCCN=C(N)N)C(=O)O)CC2CCCCC21 (centres undefined)
NF-kB SEAP reporter activity (RAW-Dual [1]; library stock concentration (final ~1000-fold dilution): 2 mM water, cytotoxicity flag (confluency mask): not cytotoxic, agonist: Imiquimod (TLR7) […]): 0.945 | NF-kB SEAP reporter activity (RAW-Dual [1]; library stock concentration (final ~1000-fold dilution): 2 mM water, cytotoxicity flag (confluency mask): not cytotoxic, agonist: MPLA (TLR4) […]): 1.05
